Values joined by “and” are separate entries in the source; they are usually repeats but may differ in a detail not shown here. Equal values may be shown once. Hit rate of the full screen: of about 5,500 compounds, about 2,000 (36%) were called active. About 18% were inconclusive and are not listed. Rule as the data show it: active = normalized growth mostly below about 0.91 (no sharp cut-off); inconclusive = no clear call, values can overlap the other calls; inactive = mostly above about 0.92. The list shows a part of the results.
Test: chemical genetic growth profiling, strain panel (AID 1159580);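 also: tested at 20 µM; growth read once vehicle control cultures reached saturation at 30 °C; 1 = growth at the plate median or of vehicle wells; lower values mean less growth of the strain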
Settings: growth OD

Measured: normalized growth

COc1ccc(C(=O)O)cc1OC
inactive: S. cerevisiae deletion strains, locus YAL013W, strain DEP1, active compounds read low 1.02 | S. cerevisiae deletion strains, locus YAL021C, strain ccr4, active compounds read low 0.981 | S. cerevisiae deletion strains, locus YAL026C, strain drs2, active compounds read low 0.996 | S. cerevisiae deletion strains, locus YAL030W, strain snc1, active compounds read low 0.995 | S. cerevisiae deletion strains, locus YBL061C, strain skt5, active compounds read low 1 | S. cerevisiae deletion strains, locus YBR009C, strain hhf1, active compounds read low 1.01 | S. cerevisiae deletion strains, locus YBR021W, strain FUR4, active compounds read low 1.02 | S. cerevisiae deletion strains, locus YBR023C, strain chs3, active compounds read low 1.01 | S. cerevisiae deletion strains, locus YBR171W, strain sec66, active compounds read low 0.996 | S. cerevisiae deletion strains, locus YBR229C, strain ROT2, active compounds read low 1 | S. cerevisiae deletion strains, locus YBR231C, strain swc5, active compounds read low 0.996 | S. cerevisiae deletion strains, locus YBR279W, strain paf1, active compounds read low 0.997 | S. cerevisiae deletion strains, locus YCL011C, strain gbp2, active compounds read low 1 | S. cerevisiae deletion strains, locus YCL016C, strain dcc1, active compounds read low 1 | S. cerevisiae deletion strains, locus YCL029C, strain bik1, active compounds read low 0.992 | S. cerevisiae deletion strains, locus YCL069W, strain vba3, active compounds read low 1 | S. cerevisiae deletion strains, locus YCR088W, strain abp1, active compounds read low 0.996 | S. cerevisiae deletion strains, locus YDL005C, strain med2, active compounds read low 0.996 | S. cerevisiae deletion strains, locus YDL035C, strain GPR1, active compounds read low 1.08 | S. cerevisiae deletion strains, locus YDL040C, strain nat1, active compounds read low 0.997 | S. cerevisiae deletion strains, locus YDL074C, strain BRE1, active compounds read low 1.17 | S. cerevisiae deletion strains, locus YDL101C, strain DUN1, active compounds read low 1 | S. cerevisiae deletion strains, locus YDL185W, strain tfp1, active compounds read low 0.988 | S. cerevisiae deletion strains, locus YDL192W, strain arf1, active compounds read low 1.03 | S. cerevisiae deletion strains, locus YDR001C, strain nth1, active compounds read low 0.994 | S. cerevisiae deletion strains, locus YDR069C, strain doa4, active compounds read low 1.01 | S. cerevisiae deletion strains, locus YDR101C, strain arx1, active compounds read low 1.01 | S. cerevisiae deletion strains, locus YDR137W, strain rgp1, active compounds read low 1.02 | S. cerevisiae deletion strains, locus YDR159W, strain sac3, active compounds read low 0.964 | S. cerevisiae deletion strains, locus YDR162C, strain NBP2, active compounds read low 1.04 | S. cerevisiae deletion strains, locus YDR195W, strain ref2 0.908 | S. cerevisiae deletion strains, locus YDR297W, strain sur2, active compounds read low 1 | S. cerevisiae deletion strains, locus YDR318W, strain mcm21, active compounds read low 1 | S. cerevisiae deletion strains, locus YDR334W, strain swr1, active compounds read low 0.998 | S. cerevisiae deletion strains, locus YDR335W, strain msn5, active compounds read low 1 | S. cerevisiae deletion strains, locus YDR388W, active compounds read low 1 | S. cerevisiae deletion strains, locus YDR392W, strain spt3, active compounds read low 0.984 | S. cerevisiae deletion strains, locus YDR502C, strain sam2, active compounds read low 0.991 | S. cerevisiae deletion strains, locus YEL003W, strain gim4, active compounds read low 0.992 | S. cerevisiae deletion strains, locus YEL037C, strain rad23, active compounds read low 0.989 | S. cerevisiae deletion strains, locus YEL061C, strain CIN8 (second series), active compounds read low 0.998 | S. cerevisiae deletion strains, locus YER015W, strain faa2, active compounds read low 0.992 | S. cerevisiae deletion strains, locus YER016W, strain bim1, active compounds read low 1.01 | S. cerevisiae deletion strains, locus YER110C, active compounds read low 0.978 | S. cerevisiae deletion strains, locus YER111C, strain swi4, active compounds read low 1.01 | S. cerevisiae deletion strains, locus YER155C, strain BEM2 (second series), active compounds read low 0.988 | S. cerevisiae deletion strains, locus YER155C, strain BEM2, active compounds read low 0.994 | S. cerevisiae deletion strains, locus YER167W, strain BCK2, active compounds read low 0.999 | S. cerevisiae deletion strains, locus YFR010W, strain ubp6, active compounds read low 0.993 | S. cerevisiae deletion strains, locus YGL078C, strain dbp3, active compounds read low 0.99 | S. cerevisiae deletion strains, locus YGL086W, strain mad1, active compounds read low 1.01 | S. cerevisiae deletion strains, locus YGL167C, strain pmr1, active compounds read low 0.999 | S. cerevisiae deletion strains, locus YGL173C, strain kem1, active compounds read low 0.998 | S. cerevisiae deletion strains, locus YGL227W, strain vid30, active compounds read low 1.03 | S. cerevisiae deletion strains, locus YGL240W, strain doc1, active compounds read low 0.998 | S. cerevisiae deletion strains, locus YGL248W, strain PDE1, active compounds read low 1.05 | S. cerevisiae deletion strains, locus YGL253W, strain hxk2, active compounds read low 1.01 | S. cerevisiae deletion strains, locus YGR078C, strain PAC10, active compounds read low 1.04 | S. cerevisiae deletion strains, locus YGR135W, strain pre9, active compounds read low 0.988 | S. cerevisiae deletion strains, locus YGR252W, strain gcn5, active compounds read low 1.03 | S. cerevisiae deletion strains, locus YHR013C, strain ard1, active compounds read low 0.978 | S. cerevisiae deletion strains, locus YHR027C, strain rpn1, active compounds read low 1.01 | S. cerevisiae deletion strains, locus YHR030C, strain SLT2, active compounds read low 1 and 0.99 | S. cerevisiae deletion strains, locus YHR079C, strain IRE1 (second series), active compounds read low 0.987 | S. cerevisiae deletion strains, locus YHR079C, strain IRE1, active compounds read low 0.961 | S. cerevisiae deletion strains, locus YHR094C, strain hxt1, active compounds read low 0.972 | S. cerevisiae deletion strains, locus YHR129C, strain ARP1, active compounds read low 1.03 | S. cerevisiae deletion strains, locus YHR142W, strain chs7, active compounds read low 1.01 | S. cerevisiae deletion strains, locus YHR200W, strain rpn10, active compounds read low 0.993 | S. cerevisiae deletion strains, locus YIL066C, strain RNR3, active compounds read low 1.03 | S. cerevisiae deletion strains, locus YIL073C, strain SPO22, active compounds read low 1.02 | S. cerevisiae deletion strains, locus YIL125W, strain kgd1, active compounds read low 0.992 | S. cerevisiae deletion strains, locus YIR030C, strain dcg1, active compounds read low 0.985 | S. cerevisiae deletion strains, locus YJL092W, strain hpr5, active compounds read low 0.985 | S. cerevisiae deletion strains, locus YJL095W, strain BCK1 (second series), active compounds read low 0.985 | S. cerevisiae deletion strains, locus YJL095W, strain BCK1, active compounds read low 1.06 and 0.982 | S. cerevisiae deletion strains, locus YJL115W, strain asf1, active compounds read low 0.995 | S. cerevisiae deletion strains, locus YJL129C, strain trk1, active compounds read low 1.04 | S. cerevisiae deletion strains, locus YJL134W, strain LCB3, active compounds read low 0.995 | S. cerevisiae deletion strains, locus YJL154C, strain vps35, active compounds read low 0.992 | S. cerevisiae deletion strains, locus YJL164C, strain tpk1, active compounds read low 1 | S. cerevisiae deletion strains, locus YJL166W, strain qcr8, active compounds read low 1.01 | S. cerevisiae deletion strains, locus YJL168C, strain set2, active compounds read low 0.993 | S. cerevisiae deletion strains, locus YJL187C, strain SWE1 (second series), active compounds read low 1.02 | S. cerevisiae deletion strains, locus YJR066W, strain TOR1, active compounds read low 0.996 | S. cerevisiae deletion strains, locus YKL009W, strain mrt4, active compounds read low 1.02 | S. cerevisiae deletion strains, locus YKL068W, active compounds read low 0.983 | S. cerevisiae deletion strains, locus YKL085W, strain MDH1 (second series), active compounds read low 0.993 | S. cerevisiae deletion strains, locus YKL085W, strain MDH1, active compounds read low 0.993 | S. cerevisiae deletion strains, locus YKL160W, strain elf1, active compounds read low 1 | S. cerevisiae deletion strains, locus YKR001C, strain vps1, active compounds read low 1.05 | S. cerevisiae deletion strains, locus YKR026C, strain gcn3, active compounds read low 1 | S. cerevisiae deletion strains, locus YKR091W, strain srl3, active compounds read low 0.996 | S. cerevisiae deletion strains, locus YLL001W, strain dnm1, active compounds read low 0.997 | S. cerevisiae deletion strains, locus YLL026W, active compounds read low 0.999 | S. cerevisiae deletion strains, locus YLL041C, strain sdh2, active compounds read low 0.992 | S. cerevisiae deletion strains, locus YLR027C, strain aat2, active compounds read low 1 | S. cerevisiae deletion strains, locus YLR039C, strain RIC1, active compounds read low 1.22 | S. cerevisiae deletion strains, locus YLR058C, strain SHM2, active compounds read low 1.01 | S. cerevisiae deletion strains, locus YLR102C, strain apc9, active compounds read low 0.977 | S. cerevisiae deletion strains, locus YLR113W, strain HOG1, active compounds read low 0.982 | S. cerevisiae deletion strains, locus YLR221C, strain rsa3, active compounds read low 1.02 | S. cerevisiae deletion strains, locus YLR258W, strain gsy2, active compounds read low 1.01 | S. cerevisiae deletion strains, locus YLR262C, strain YPT6 (second series), active compounds read low 1.01 | S. cerevisiae deletion strains, locus YLR262C, strain YPT6, active compounds read low 1.2 | S. cerevisiae deletion strains, locus YLR268W, strain sec22, active compounds read low 1.05 | S. cerevisiae deletion strains, locus YLR320W, strain mms22, active compounds read low 1 | S. cerevisiae deletion strains, locus YLR330W, strain CHS5, active compounds read low 1.01 | S. cerevisiae deletion strains, locus YLR342W, strain FKS1 (second series), active compounds read low 1.07 | S. cerevisiae deletion strains, locus YLR342W, strain FKS1, active compounds read low 1 | S. cerevisiae deletion strains, locus YLR357W, strain rsc2, active compounds read low 0.981 | S. cerevisiae deletion strains, locus YLR370C, strain arc18, active compounds read low 1.01 | S. cerevisiae deletion strains, locus YLR371W, strain rom2, active compounds read low 0.991 | S. cerevisiae deletion strains, locus YLR384C, strain iki3, active compounds read low 1.01 | S. cerevisiae deletion strains, locus YLR418C, strain cdc73, active compounds read low 1.07 | S. cerevisiae deletion strains, locus YML016C, strain PPZ1, active compounds read low 1 | S. cerevisiae deletion strains, locus YML032C, strain rad52, active compounds read low 0.998 | S. cerevisiae deletion strains, locus YML120C, strain ndi1, active compounds read low 1.01 | S. cerevisiae deletion strains, locus YML124C, strain tub3, active compounds read low 0.989 | S. cerevisiae deletion strains, locus YMR058W, strain fet3, active compounds read low 1 | S. cerevisiae deletion strains, locus YMR078C, strain ctf18, active compounds read low 0.982 | S. cerevisiae deletion strains, locus YMR125W, strain sto1, active compounds read low 0.985 | S. cerevisiae deletion strains, locus YMR129W, active compounds read low 0.93 | S. cerevisiae deletion strains, locus YMR205C, strain PFK2, active compounds read low 1 | S. cerevisiae deletion strains, locus YMR223W, strain ubp8, active compounds read low 1 | S. cerevisiae deletion strains, locus YMR231W, strain pep5, active compounds read low 0.989 | S. cerevisiae deletion strains, locus YMR307W, strain GAS1, active compounds read low 1.14 | S. cerevisiae deletion strains, locus YNL067W, strain RPL9B, active compounds read low 1.01 | S. cerevisiae deletion strains, locus YNL071W, strain lat1, active compounds read low 0.99 | S. cerevisiae deletion strains, locus YNL128W, strain TEP1, active compounds read low 1.03 | S. cerevisiae deletion strains, locus YNL183C, strain NPR1, active compounds read low 0.921 | S. cerevisiae deletion strains, locus YNL209W, strain ssb2, active compounds read low 0.985 | S. cerevisiae deletion strains, locus YNL233W, strain BNI4, active compounds read low 1.04 | S. cerevisiae deletion strains, locus YNL248C, strain rpa49, active compounds read low 1 | S. cerevisiae deletion strains, locus YNL250W, strain rad50, active compounds read low 0.952 | S. cerevisiae deletion strains, locus YNL271C, strain bni1, active compounds read low 0.994 | S. cerevisiae deletion strains, locus YNL298W, strain CLA4, active compounds read low 0.997 | S. cerevisiae deletion strains, locus YNL307C, strain MCK1, active compounds read low 0.975 | S. cerevisiae deletion strains, locus YNL322C, strain KRE1 (second series), active compounds read low 0.986 | S. cerevisiae deletion strains, locus YNR049C, strain mso1, active compounds read low 0.987 | S. cerevisiae deletion strains, locus YNR052C, strain pop2, active compounds read low 0.969 | S. cerevisiae deletion strains, locus YOL006C, strain TOP1, active compounds read low 1.36 | S. cerevisiae deletion strains, locus YOL012C, strain htz1 0.898 | S. cerevisiae deletion strains, locus YOL147C, strain pex11, active compounds read low 0.997 | S. cerevisiae deletion strains, locus YOR001W, strain rrp6, active compounds read low 1.02 | S. cerevisiae deletion strains, locus YOR061W, strain CKA2, active compounds read low 1.01 | S. cerevisiae deletion strains, locus YOR069W, strain VPS5, active compounds read low 0.996 | S. cerevisiae deletion strains, locus YOR070C, strain gyp1, active compounds read low 1 | S. cerevisiae deletion strains, locus YOR080W, strain dia2, active compounds read low 0.996 | S. cerevisiae deletion strains, locus YOR083W, strain WHI5, active compounds read low 0.996 | S. cerevisiae deletion strains, locus YOR106W, strain vam3, active compounds read low 1.02 | S. cerevisiae deletion strains, locus YOR136W, strain idh2, active compounds read low 0.995 | S. cerevisiae deletion strains, locus YOR144C, strain elg1, active compounds read low 0.978 | S. cerevisiae deletion strains, locus YOR184W, strain ser1, active compounds read low 1.07 | S. cerevisiae deletion strains, locus YOR231W, strain MKK1, active compounds read low 0.979 | S. cerevisiae deletion strains, locus YOR265W, strain rbl2, active compounds read low 0.995 | S. cerevisiae deletion strains, locus YOR270C, strain vph1, active compounds read low 1.02 | S. cerevisiae deletion strains, locus YOR290C, strain snf2, active compounds read low 1.02 | S. cerevisiae deletion strains, locus YOR316C, strain cot1, active compounds read low 1.01 | S. cerevisiae deletion strains, locus YPL051W, strain arl3, active compounds read low 0.993 | S. cerevisiae deletion strains, locus YPL078C, strain atp4, active compounds read low 1 | S. cerevisiae deletion strains, locus YPL106C, strain sse1, active compounds read low 0.975 | S. cerevisiae deletion strains, locus YPL240C, strain hsp82, active compounds read low 1 | S. cerevisiae deletion strains, locus YPL256C, strain CLN2, active compounds read low 0.973 | S. cerevisiae deletion strains, locus YPR119W, strain clb2, active compounds read low 1 | S. cerevisiae deletion strains, locus YPR141C, strain kar3, active compounds read low 0.976 | S. cerevisiae deletion strains, locus YPR163C, strain tif3, active compounds read low 1.01 | S. cerevisiae deletion strains, locus YPR167C, strain met16, active compounds read low 1.02 | S. cerevisiae deletion strains, strain wtn01, active compounds read low 1.01 | S. cerevisiae strains, strain wild type, active compounds read low 1.06
